# Source: PubChem BioAssay (NCATS)
# Records with an inconclusive call do not appear. Where a call stands in place of a potency, no number is given. Active and inactive are the calls of the source. Unless noted, calls come from the whole dose curve; as a rule, active = well fitted curve in the direction sought with a large enough effect; inconclusive = small, poorly fitted or top-dose-only effect, or another doubt; inactive = no such curve, though single readings can be large; an effect the other way counts as inactive or inconclusive.
# How the values were obtained:
# [1] = molecular target: Cytochrome P450 2C9 (Homo sapiens) (UniProt P11712); experiment: Cytochrome P450 family 2 subfamily C member 9 (CYP2C9) small molecule antagonists: luciferase biochemical (cell-free) qHTS assay (AID 1645842; active = well fitted curve in the direction sought with a large enough effect in the repeat runs; an effect the other way counts as inactive or inconclusive; note: nearly all actives have a fitted effect of over 55% in size; note: potency is the fitted concentration of half-maximal effect); conditions: P450-Glo CYP2C9 enzyme assay, luciferin luminescence; series mostly up to 57.4 µM
# Cytochrome P450 2C9 (Homo sapiens), sequence (P11712 whole entry, looked up): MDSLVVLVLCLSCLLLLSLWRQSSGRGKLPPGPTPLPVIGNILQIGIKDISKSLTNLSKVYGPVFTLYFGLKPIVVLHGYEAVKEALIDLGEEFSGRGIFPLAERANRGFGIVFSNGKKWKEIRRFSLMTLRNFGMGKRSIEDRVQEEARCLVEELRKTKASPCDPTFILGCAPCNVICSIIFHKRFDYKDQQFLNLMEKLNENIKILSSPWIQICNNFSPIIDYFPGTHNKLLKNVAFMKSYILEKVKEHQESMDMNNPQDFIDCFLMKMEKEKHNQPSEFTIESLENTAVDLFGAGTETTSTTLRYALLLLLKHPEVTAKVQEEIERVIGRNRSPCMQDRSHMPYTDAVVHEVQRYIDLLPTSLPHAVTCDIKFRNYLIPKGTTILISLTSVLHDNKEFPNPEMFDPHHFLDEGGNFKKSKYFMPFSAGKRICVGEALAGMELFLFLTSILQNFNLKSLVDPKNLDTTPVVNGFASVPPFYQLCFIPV
# Procedure, shortened: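 Luminescence, after 20 min with luciferin detection reagent, reflected CYP2C9 turnover during a 1 h NADPH-driven reaction at 37C. Enzyme-substrate mix contained 0.4% bovine serum albumin and was preincubated with compound 10 min at room temperature.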
# [2] = Cytotoxicity counterscreen for inhibitors of SARS-CoV-2 cell entry (AID 1645845; calls by dose curve; note: nearly all actives have a fitted effect of over 50% in size); conditions: cell viability (SARS-CoV-2 entry assay cells); series mostly up to 57.1 µM
# Procedure, shortened: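 Expi293F/hACE2 cells seeded overnight; cpd pin-transferred in DMSO, 1 h preincubation, + media, 48 h 37 C 5% CO2; ATPLite 1step luminescence; normalized to cells and no cells.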
# [3] = Primary qHTS for inhibitors of nuclear receptor binding SET domain protein 2 (NSD2) in an isogenic RCH-ACV NSD2 p.E1099K mutant (9B) (AID 1645876); conditions: RCH-ACV NSD2 E1099K (9B) viability, CellTiter-Glo, 72 h; series mostly up to 44.9 µM; note: nearly all actives have a fitted effect of over 70% in size; note: potency is the fitted concentration of half-maximal effect
# [4] = Primary qHTS for inhibitors of nuclear receptor binding SET domain protein 2 (NSD2) in an RCH-ACV wild type WT cells (2C) (AID 1645877); conditions: RCH-ACV (leukaemia line) NSD2 WT (2C) viability, CellTiter-Glo, 72 h; series mostly up to 44.9 µM; note: nearly all actives have a fitted effect of over 70% in size; note: potency is the fitted concentration of half-maximal effect
# [5] = molecular target: Glutathione peroxidase 1 (Homo sapiens) (UniProt P07203); experiment: Primary qHTS Assay for Inhibitors of Recombinant Selenoprotein Glutathione Peroxidase 1 (GPX1) (AID 1845191); conditions: recombinant GPX1, GR-coupled NADPH fluorescence, 15 min; series mostly up to 48.8 µM; note: nearly all actives have a fitted effect of over 65% in size
# Glutathione peroxidase 1 (Homo sapiens), sequence (P07203 whole entry, looked up): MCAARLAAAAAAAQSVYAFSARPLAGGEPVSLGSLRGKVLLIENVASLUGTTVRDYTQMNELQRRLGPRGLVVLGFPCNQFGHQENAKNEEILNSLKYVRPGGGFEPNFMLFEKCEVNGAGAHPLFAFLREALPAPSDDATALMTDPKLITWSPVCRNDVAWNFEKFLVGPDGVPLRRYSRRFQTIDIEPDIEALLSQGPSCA
# Procedure, shortened: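 Recombinant GPX1 (10 nM final) was preincubated with compound for 30 min at room temperature, then reacted with 1 mM GSH, 0.5 mM CHP, 0.5 mM NADPH and 100 nM glutathione reductase; NADPH fluorescence (340/450 nm) was read at 0 and 15 min.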
# [6] = molecular target: Papain (Carica papaya) (UniProt P00784); experiment: Primary qHTS assay for inhibitors of the protease papain (AID 1645873); conditions: papain Z-FR-AMC cleavage, AMC fluorescence; series mostly up to 49.8 µM;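 note: papain turnover of Z-FR-AMC read as the AMC fluorescence gain over 10 min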
# Papain (Carica papaya), sequence (P00784 whole entry, looked up): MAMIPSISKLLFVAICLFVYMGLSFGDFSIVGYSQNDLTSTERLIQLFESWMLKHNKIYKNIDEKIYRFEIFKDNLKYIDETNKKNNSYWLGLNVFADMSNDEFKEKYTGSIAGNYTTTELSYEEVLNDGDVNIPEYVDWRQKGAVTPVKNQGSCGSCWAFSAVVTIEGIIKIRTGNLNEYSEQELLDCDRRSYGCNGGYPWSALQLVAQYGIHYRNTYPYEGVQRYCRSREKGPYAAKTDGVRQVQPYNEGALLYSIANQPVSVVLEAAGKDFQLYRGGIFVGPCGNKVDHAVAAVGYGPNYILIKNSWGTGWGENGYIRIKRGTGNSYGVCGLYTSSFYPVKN
# [7] = molecular target: Metallo-beta-lactamase type 2 (Klebsiella pneumoniae) (UniProt C7C422); experiment: qHTS to identify inhibitors of the New Delhi Metallo-beta-lactamase (NDM): assay validation screen against the NCATS LOPAC Collection (AID 1794843); conditions: NDM-1 enzyme, nitrocefin hydrolysis, absorbance 485 nm; series mostly up to 38.4 µM;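 note: nitrocefin turnover by NDM-1 measured as 485 nm absorbance at plateau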
# Metallo-beta-lactamase type 2 (Klebsiella pneumoniae), sequence (C7C422 whole entry, looked up): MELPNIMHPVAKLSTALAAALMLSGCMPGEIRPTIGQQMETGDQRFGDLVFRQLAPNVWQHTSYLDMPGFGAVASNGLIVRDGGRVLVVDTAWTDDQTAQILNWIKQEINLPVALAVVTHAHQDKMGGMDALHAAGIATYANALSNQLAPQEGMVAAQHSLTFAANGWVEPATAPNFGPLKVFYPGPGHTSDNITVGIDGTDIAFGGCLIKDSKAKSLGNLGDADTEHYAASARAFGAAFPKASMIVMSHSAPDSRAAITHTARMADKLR
# Procedure, shortened: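 NDM-1 at 2 nM final in 50 mM HEPES pH 7.0 with 1 uM ZnSO4 and 0.01% Tween20 was preincubated with library compounds in DMSO. Nitrocefin (50 uM stock) was then added, and absorbance at 485 nm was read at the kinetic plateau.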
# [8] = Primary qHTS to identify inhibitors of SARS-CoV-2 cell entry (AID 1645846; calls by dose curve; note: nearly all actives have a fitted effect of over 45% in size); conditions: SARS-CoV-2 pseudovirus cell entry assay, luminescence; activity change, negative = inhibition: at 57.1 µM (top of the series) unless noted; series mostly up to 57.1 µM
# Procedure, shortened: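 Luminescence readout (Bright-Glo luciferase) 48 h after pseudoparticle addition. HEK293-ACE2 cells, 1500/well; compound pre-incubation 1 h; Normalized to spike PP and bald PP.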
compound,measurement,setting,value
COc1cccc(C(=O)CCN[C@@H](C)[C@H](O)c2ccccc2)c1,Potency,[1],30.9 µM (active)
same,Potency,[2],inactive
same,Potency,[3],16.8 µM (active)
same,Potency,[4],9.44 µM (active)
same,Potency,[5],inactive
CCc1cc2c(s1)-n1c(C)nnc1CN=C2c1ccccc1Cl,Potency,[1],inactive
same,Potency,[2],inactive
same,Potency,[5],inactive
CC(C)(C)NCC(O)c1cc(Cl)c(N)c(C(F)(F)F)c1 (centres undefined),Potency,[1],inactive
same,Potency,[2],inactive
same,Potency,[3],inactive
same,Potency,[4],inactive
same,Potency,[5],inactive
O=c1[nH]oc2c1CCNC2,Potency,[1],inactive
same,outcome,[6],inactive
same,Potency,[3],inactive
same,Potency,[4],inactive
same,outcome,[7],inactive
same,Potency,[5],inactive
C[C@]12CC[C@H]3[C@@H](CCC4=CC(=O)CC[C@@H]43)[C@@H]1CC[C@@H]2OC(=O)CCC1CCCCC1,Potency,[1],24.5 µM (active)
same,Potency,[2],inactive
same,Potency,[3],23.7 µM (active)
same,Potency,[4],18.8 µM (active)
same,Potency,[5],inactive
CCN(CCO)CCn1c(Cc2ccccc2)nc2c1c(=O)n(C)c(=O)n2C,Potency,[1],inactive
same,Potency,[3],inactive
same,Potency,[4],inactive
CC(Cc1ccccc1)NCCn1cnc2c1c(=O)n(C)c(=O)n2C (centres undefined),Potency,[1],inactive
same,Potency,[3],inactive
same,Potency,[4],inactive
O=c1[nH]c2ccccc2n1C1CCNCC1,Potency,[1],inactive
same,Potency,[3],inactive
same,Potency,[4],inactive
COc1ccc2c3c1O[C@H]1[C@H](O)CC[C@H]4[C@@H](C2)N(C)CC[C@@]341,Potency,[1],inactive
same,Potency,[3],inactive
same,Potency,[4],inactive
C[C@]12CC[C@H]3[C@@H](CC[C@@]45O[C@H]4C(O)=C(C#N)C[C@]35C)[C@H]1CC[C@H]2O,Potency,[1],inactive
same,"activity change, negative = inhibition",[8],-26.2%
same,Potency,[3],15 µM (active)
same,Potency,[4],10.6 µM (active)
same,Potency,[5],inactive
NS(=O)(=O)c1ccc(Cl)c(S(N)(=O)=O)c1,Potency,[2],inactive
CS(=O)(=O)c1ccc([C@@H](O)[C@@H](CO)NC(=O)C(Cl)Cl)cc1,Potency,[2],inactive
CC(=O)CC(c1ccccc1)c1c(O)c2ccccc2oc1=O (centres undefined),Potency,[2],inactive
c1ccc2c(c1)sc1ccccc12,Potency,[1],inactive
same,Potency,[2],inactive
same,"activity change, negative = inhibition",[8],-6.22%
same,Potency,[3],inactive
same,Potency,[4],inactive
same,Potency,[5],inactive
CCCN(CCC)C(=O)Cc1c(-c2ccc(Cl)cc2)nc2ccc(Cl)cn12,Potency,[1],12.3 µM (active)
same,Potency,[3],inactive
same,Potency,[4],inactive
[N-]=[N+]=CC(=O)OC[C@H](N)C(=O)O,Potency,[1],inactive
same,Potency,[3],inactive
same,Potency,[4],inactive
CNCC(=O)c1ccc(O)c(O)c1,Potency,[1],inactive
same,Potency,[3],inactive
COc1cc(CCN)cc(OC)c1OC,Potency,[1],inactive
same,Potency,[4],41.8 µM (active)
Nc1ccccc1,Potency,[1],inactive
same,Potency,[2],inactive
same,Potency,[3],inactive
same,Potency,[4],inactive
same,Potency,[5],inactive
O=C(Cn1ccnc1[N+](=O)[O-])NCc1ccccc1,Potency,[2],inactive
CO[C@@]1(NC(=O)CSC[C@@H](N)C(=O)O)C(=O)N2C(C(=O)O)=C(CSc3nnnn3C)CS[C@@H]21,Potency,[2],inactive
C[C@@H]1[C@H](O)[C@@H](C)/C=C/C=C\C=C\C=C\C=C\C=C\C=C\[C@H](O[C@@H]2O[C@H](C)[C@@H](O)[C@H](N)[C@@H]2O)C[C@@H]2O[C@](O)(C[C@@H](O)C[C@@H](O)[C@H](O)CC[C@@H](O)C[C@@H](O)CC(=O)O[C@H]1C)C[C@H](O)[C@H]2C(=O)O (stereo in doubt),Potency,[2],inactive
same,Potency,[8],inactive
CC(C)CN(C[C@@H](OP(=O)(O)O)[C@H](Cc1ccccc1)NC(=O)O[C@H]1CCOC1)S(=O)(=O)c1ccc(N)cc1,Potency,[2],inactive
same,"activity change, negative = inhibition",[8],-18.7%
Cc1c(Nc2ncccc2C(=O)O)cccc1C(F)(F)F,Potency,[2],inactive
same,Potency,[8],inactive
O=C(OOC(=O)c1ccccc1)c1ccccc1,Potency,[2],inactive
same,Potency,[8],inactive
CC(N=C(NC#N)Nc1ccncc1)C(C)(C)C (centres undefined),Potency,[2],inactive
same,"activity change, negative = inhibition",[8],-37.8%
CCC(Cc1c(I)cc(I)c(N)c1I)C(=O)O (centres undefined),Potency,[2],inactive
same,Potency,[8],inactive
